The source of these data is PubChem BioAssay (NCATS).

Assay [1] in a line: qHTS profiling of the MIPE4 collection as inhibitors of Plasmodium falciparum (DD2) proliferation (AID 743345; call rule not given here). Conditions: P. falciparum Dd2 in erythrocytes, SYBR Green DNA, 72 h; at 28.5 µM (top of the series) unless noted. Put shortly:
(§1)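 Erythrocytes infected with P. falciparum (0.3% parasitemia, 2.5% hematocrit) incubated with compounds 72 h at 37 C, 5% CO2. Lysis with saponin/Triton buffer containing SYBR Green I, overnight at room temperature in the dark; DNA fluorescence (485/535 nm) normalised to 0.29 uM artemisinin and DMSO.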

A short description of assay [2]: qHTS profiling of the MIPE4 collection as inhibitors of Plasmodium falciparum (DD2) proliferation (Rep 2) (AID 743346; call rule not given here). The settings on record: P. falciparum Dd2 in erythrocytes, SYBR Green DNA, 72 h; at 28.5 µM (top of the series) unless noted. Put shortly: as §1
Background: In qHTS, concentration-response curves come from the screen itself.

Assay [3] is described as follows: qHTS profiling of the MIPE4 collection as inhibitors of Plasmodium falciparum (HB3) proliferation (AID 743347; call rule not given here;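 also: plate controls were DMSO vehicle wells for no effect and artemisinin wells for full effect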). The settings on record: P. falciparum HB3 in erythrocytes, SYBR Green DNA, 72 h; at 28.5 µM (top of the series) unless noted. Put shortly:
as §1

The nature of assay [4]: High-throughput drug toxicity screening in the BPDCN cell line Cal-1 (AID 1224825; call rule not given here). Conditions: Cal-1 BPDCN cell viability, qHTS; at 45.8 µM (top of the series) unless noted. Put shortly:
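500 Cal-1 cells/well, RPMI + glutamine + 10% FBS (phenol red-free); cpd added by pin tool; 48 h, 37C, 5% CO2; CTG 15 min RT, lumi read. Normalised: DMSO 100%, bortezomib 9.2 uM 0%.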

Assay [5] can be described thus: qHTS assay for measurement of the activity of small molecule inhibitors on Zika virus induced Caspase-3 activity in human iPSC derived neural progenitor cells (hNPCs) (AID 1224857). Also: % of control where 0% means no effect; nearly all actives have a fitted effect of over 65% in size. The procedure, abridged: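 Percent inhibition of virus-induced caspase-3/7 luminescence (Caspase-Glo), scaled between uninfected cells and Zika-infected cells. hNPCs received compound 1 hr before ZIKV at 2 FFU/cell, with 6 hours infection at 37 C.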

A short description of assay [6]: qHTS Screen of the MIPE 4.0 Collection Against Ewings Sarcoma (RDES) (AID 1259252). Also: nearly all actives have a fitted effect of over 35% in size. Also: potency is read from the fitted curve at half-maximal effect. Put shortly: (§2)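 Cells plated in serum-containing RPMI (5% FBS) and treated with compound dilutions for 48 h. Readout luminescent viability; normalization relied on vehicle (no inhibition) and media-only columns (full inhibition).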
The nature of assay [7]: qHTS Screen of the MIPE 4.0 Collection Against Ewings Sarcoma (TC32) (AID 1259256). Also: nearly all actives have a fitted effect of over 45% in size. Also: potency is read from the fitted curve at half-maximal effect. Put shortly:
as §2

Assay [8] in a line: qHTS profiling of the MIPE4 collection as inhibitors of Plasmodium falciparum (3D7) proliferation (AID 743344; call rule not given here;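 also: scaled between DMSO vehicle wells and 0.29 µM artemisinin as full inhibition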). Conditions: P. falciparum 3D7 in erythrocytes, SYBR Green DNA fluorescence, 72 h; at 28.5 µM (top of the series) unless noted. The procedure, abridged:
as §1

A short description of assay [9]: qHTS assay for measurement of the activity of small molecule inhibitors on Zika virus induced Caspase-3 activity in human astrocytoma cells (AID 1224859).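 Also: plate controls were ZIKV-infected untreated cells for no effect and uninfected cells for full effect.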 The procedure, abridged: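 Luminescent caspase-3/7 read-out (30 min reagent, room temperature) in human SNB-19 cells infected 6 h with ZIKV (2 FFU/cell) after 1 h compound pre-incubation; Data were normalised to uninfected and infected wells.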

A short description of assay [10]: qHTS Screen of the MIPE 4.0 Collection Against Ewings Sarcoma (EW8) (AID 1259255). Also: nearly all actives have a fitted effect of over 35% in size. Also: potency is read from the fitted curve at half-maximal effect.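 As to viability: 100% = DMSO-treated cells and 0% = medium-only wells without cells.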 The procedure, abridged:
as §2

Assay [11] in a line: qHTS Screen of the MIPE 4.0 Collection Against Ewings Sarcoma (TC71) (AID 1259253). Also: nearly all actives have a fitted effect of over 40% in size. Also: potency is read from the fitted curve at half-maximal effect. The procedure, abridged:
as §2

Assay [12] can be described thus: qHTS profiling for inhibitors of Plasmodium falciparum (DD2) proliferation (AID 743323; call rule not given here). Conditions: lower = more inhibition; at 28.7 µM (top of the series) unless noted. The procedure, abridged:
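SYBR Green fluorescence (ex 485, em 535 nm) of lysed cultures gives parasite DNA content; wells normalized to artemisinin (0.29 uM) and DMSO controls. Infected red cells: 0.3% parasitemia, 2.5% hematocrit, 72 h, 37 C.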

A short description of assay [13]: qHTS profiling for inhibitors of Plasmodium falciparum (HB3) proliferation (AID 743324).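 Also: 100% = DMSO vehicle wells and 0% = artemisinin-treated control wells.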 The settings on record: Plasmodium falciparum HB3 blood-stage proliferation; at 28.7 µM (top of the series) unless noted. The procedure, abridged:
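P. falciparum HB3 grown in erythrocytes (0.3% parasitemia, 2.5% hematocrit final) with compound for 72 h at 37 C, 5% CO2. Parasite DNA detected by SYBR Green after saponin/triton lysis overnight; normalized to 0.29 uM artemisinin and DMSO.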

The nature of assay [14]: Identifying Small Molecule Inhibitors of Pancreatic Cancer Stem Cells (A2780, Spheroid) (AID 1259357).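 Also: compound exposure lasted 48 h before the ATP luminescence read; 100% = DMSO treated cells and 0% = wells without cells.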 Conditions: Potency: A2780 spheroid viability. Put shortly:
(§3)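 Cytotoxicity read by CellTiter-Glo luminescence after 48 h compound exposure at 37C; percent activity scaled between DMSO-treated cells and cell-free wells. Spheroid formats used cells pre-formed 14 days in stem cell media on hydrogel.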

A short description of assay [15]: Identifying Small Molecule Inhibitors of Pancreatic Cancer Stem Cells (SN12C, Adherent) (AID 1259358).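 Also: cell survival measured after 48 h of compound exposure.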 The procedure, abridged:
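Pre-formed 14-day tumor spheroids or adherent cells dosed and incubated 48 h, 37C, 5% CO2. Viability assessed by CellTiter-Glo.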

Assay [16] in a line: Identifying Small Molecule Inhibitors of Pancreatic Cancer Stem Cells (SN12C, Spheroid) (AID 1259360).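 Also: 100% = DMSO-treated cells and 0% = wells without cells.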 The settings on record: Potency: SN12C spheroid viability. The procedure, abridged:
as §3

Records with an inconclusive call do not appear. Activity calls are given as the source filed them. Unless noted, calls follow the shape of the dose curve; as a rule, active = well fitted curve in the direction sought with a large enough effect; inconclusive = small, poorly fitted or top-dose-only effect, or another doubt; inactive = no such curve, though single readings can be large; an effect the other way counts as inactive or inconclusive.

Compound `CO[C@H]1/C=C\O[C@@]2(C)Oc3c(C)c(O)c4c(O)c(c(C=NN5CCN(C6CCCC6)CC5)c(O)c4c3C2=O)NC(=O)C(C)=CC=C[C@H](C)[C@H](O)[C@@H](C)[C@@H](O)[C@@H](C)[C@H](OC(C)=O)[C@H]1C` displayed a parasite growth remaining, % of DMSO control (lower = more inhibition) in assay [1] of 6.13%. The parasite growth, % of control (lower = inhibition) in [2] worked out at 8.54%. The compound further registered a growth, % of control in assay [3] of 2.45%. Besides, the viability (% of control) in [4] is 0.727%. Besides, the Potency entry in assay [5] and in [7] was “inactive” in each case. For the same compound, the Potency in assay [6] is 0.0418 µM (active).

For the compound `C=CC[N+]1([C@H]2C[C@H]3[C@@H]4CC[C@H]5C[C@H](O)[C@@H](N6CCOCC6)C[C@]5(C)[C@@H]4CC[C@]3(C)[C@H]2OC(C)=O)CCCC1`, the parasite growth, % of DMSO control in assay [8] was determined as 31.1%. The compound also had a parasite growth remaining, % of DMSO control (lower = more inhibition) in assay [1] of 41%. In [2], the parasite growth, % of control (lower = inhibition) turned out to be 21.1%. This compound had a growth, % of control in [3] of 40.8%. In addition, in assay [4], the viability (% of control) was found to be 116%. Further, the Potency result in [5], in [9], in assay [6], in assay [10] and in assay [7] was “inactive” in each case.

In assay [8], `Nc1nc(Cl)nc2c1ncn2[C@@H]1O[C@H](CO)[C@@H](O)[C@H]1F` displayed a parasite growth, % of DMSO control of 81.5%. Moreover, the parasite growth remaining, % of DMSO control (lower = more inhibition) in assay [1] is 97.5%. Moreover, the parasite growth, % of control (lower = inhibition) in [2] amounted to 63.9%. The compound also yielded a growth, % of control in assay [3] of 96.1%. Moreover, the viability (% of control) in assay [4] was 13.2%. Moreover, the Potency entry in assay [5], in assay [9], in assay [6] and in assay [10] was “inactive” each time.

Take `COC(=O)[C@H](c1ccccc1Cl)N1CCc2sccc2C1`: in [8], the parasite growth, % of DMSO control is 43.8%. Moreover, in [1], the parasite growth remaining, % of DMSO control (lower = more inhibition) amounted to 79%. Also, the parasite growth, % of control (lower = inhibition) in assay [2] was 22.1%. In assay [3], this compound returned a growth, % of control of 24.3%. Moreover, in assay [4], the viability (% of control) is 91.3%. Besides, the Potency entry in [5], in assay [9], in [6] and in assay [10] was “inactive” each time.

Consider `CC(C)(O)CC(=O)NCCn1ccc2ncnc(Nc3ccc(Oc4cccc(C(F)(F)F)c4)c(Cl)c3)c21`, for which, in [8], the parasite growth, % of DMSO control was found to be 11.6%. For the same compound, the parasite growth remaining, % of DMSO control (lower = more inhibition) in [1] amounted to 18.3%. Further, the parasite growth, % of control (lower = inhibition) in assay [2] turned out to be 23%. In addition, the growth, % of control in assay [3] is 9.01%. Further, the viability (% of control) in assay [4] amounted to 61.4%. For the same compound, the Potency result in assay [5] and in assay [9] was “inactive” each time. Further, the Potency in assay [6] is 0.935 µM (active); in [11] it was 26.4 µM (active); in assay [7] it was 26.4 µM (active).

For `CCC(c1ccc(O)cc1)C(CC)c1ccc(O)cc1` (configuration not stated), the parasite growth, % of DMSO control in assay [8] was 84.9%. For the same compound, in [1], the parasite growth remaining, % of DMSO control (lower = more inhibition) is 90%. The parasite growth, % of control (lower = inhibition) in [2] was 75%. In assay [3], this compound returned a growth, % of control of 106%. Besides, in assay [4], the viability (% of control) came out at 104%. In assay [5], the Potency result is “inactive”. Also, the figures for the Potency in [6] and in assay [7] were 0.743 µM (active) and 1.48 µM (active), respectively.

Take `CN(C)c1ccccc1CN1CCCN(Cc2ccccc2N(C)C)C1c1ccncc1`: the parasite growth remaining, % of DMSO control (lower = more inhibition) in assay [1] turned out to be 9.84%. In addition, the growth, % of control in [3] came out at 12.9%. Besides, the viability (% of control) in assay [4] was determined as 29.7%. The Potency entry in assay [5] and in [9] was “inactive” each time. The Potency in [6] is 20.9 µM (active); in assay [10] it was 18.7 µM (active).

In [8], `CNc1nc(Nc2ccc(C(=O)N3CCOCC3)cc2OC)ncc1Cl` returned a parasite growth, % of DMSO control of 69.3%. The compound further gave a parasite growth remaining, % of DMSO control (lower = more inhibition) in assay [1] of 90.3%. For the same compound, the parasite growth, % of control (lower = inhibition) in assay [2] came out at 56.9%. Besides, in [4], the viability (% of control) was determined as 93.7%. Further, the Potency result in assay [5], in assay [9], in [6] and in assay [10] was “inactive” in each case.

In [12], `COc1cccc(OC)c1-c1cc(C(=O)NC2(C(=O)O)C3CC4CC(C3)CC2C4)nn1-c1ccnc2cc(Cl)ccc12` (configuration not stated) gave an activity, percent of control of 56.1%. This compound also gave a remaining proliferation (% of control), lower = more inhibition in assay [13] of 47.3%. Also, the parasite growth, % of DMSO control in assay [8] stood at 31.4%. This compound also showed a parasite growth remaining, % of DMSO control (lower = more inhibition) in assay [1] of 33.7%. In assay [2], this compound had a parasite growth, % of control (lower = inhibition) of 29.8%. Besides, the viability (% of control) in [4] worked out at 128%. The Potency result in assay [5], in assay [6], in assay [11], in [10], in assay [14] and in assay [15] was “inactive” each time. Also, the Potency entry in [16] is “inactive”.

With `OCCn1cc(-c2ccc3c(c2)CCC3=NO)c(-c2ccncc2)n1`, the activity, percent of control in assay [12] is 97.1%. This compound showed a remaining proliferation (% of control), lower = more inhibition in [13] of 73.4%. Further, the parasite growth, % of DMSO control in assay [8] was 67.4%. In assay [1], this compound showed a parasite growth remaining, % of DMSO control (lower = more inhibition) of 83.9%. The compound further displayed a parasite growth, % of control (lower = inhibition) in assay [2] of 74.7%. The viability (% of control) in [4] was 76.4%. The Potency result in assay [5], in [9], in assay [10], in [15] and in assay [16] was “inactive” in each case. Also, in assay [6], the Potency was 26.4 µM (active).

The compound `Cc1cc(CS(=O)(=O)c2ccccc2)cc(OCc2ccc(CN3CCC[C@H]3CO)cc2)c1` displayed a parasite growth, % of DMSO control in [8] of 33.1%. In assay [1], the parasite growth remaining, % of DMSO control (lower = more inhibition) was 30.3%. The parasite growth, % of control (lower = inhibition) in [2] is 18.8%. Also, the viability (% of control) in assay [4] stood at 76.3%. Besides, the Potency result in [5] and in assay [9] was “inactive” in each case. The Potency in assay [6], in [11] and in assay [7] was 20.9 µM (active) each time.
